A selection: hits, their analogues and other compounds. The true share with any hit is near 20%.
Cycloheximide cs: counter-screen for Shiga toxin inhibitors: cycloheximide protein synthesis inhibition; cell reporter, cycloheximide protein synthesis inhibition counterscreen; max response, %; 300,000 compounds, 12% hits; AID 2314; in the data active means max response mostly above about 13%, no sharp cut-off; inactive means mostly below about 14%; further: read at 38.3 µM for the half of the compounds with a filed dose
Pf growth 96h: inhibits malaria parasite growth, 96 h | P. falciparum luciferase reporter growth, 96 h | 320,000 compounds, 6.9% hits | AID 504834 | Potency, µM (highest dose often 28.7 µM), actives largely listed as inhibitors
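Delayed-death screen, second-generation endpoint: infected erythrocytes, 2% hematocrit, 0.05% parasitemia final; 96 hours at 37 C, 5% CO2; luciferase detection reagent; luminescence decrease equals reduced growth.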
HCMV inh: inhibitors of human cytomegalovirus. HFF cells, HCMV-luciferase reporter, 72 h; stronger effect = lower value. activity change, negative = inhibition, % at 57.5 µM. 410,000 compounds, 4.5% hits. AID 1259415; in the data active means activity change below about -60%; inconclusive means no clear call, values can overlap the other calls; inactive means above about -39%
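Cell-based, HFFs, 1000 cells/well, 16 h 37C; cpds in DMSO + HCMV-luc, MOI 1 PFU/cell; 72 h 37C; OneGlo luminescence after 5 min RT; norm. to buffer vs Salinomycin 10uM.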
Pf growth 48h: P. falciparum growth inhibition at 48 hours (one generation); P. falciparum luciferase growth in erythrocytes, 48 h; Potency, µM (doses to about 28.7 µM), most hits filed as inhibitors; 310,000 compounds, 5.9% hits; AID 504832
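Compounds are pin-transferred into medium, infected erythrocytes (2% hematocrit, 0.1% parasitemia final) are added, and plates sit one parasite generation at 37 C in 5% CO2. Detection reagent is then added and luminescence measured.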
Shiga inhibitor: inhibitors of Shiga toxin in Vero cells; Vero cells, Shiga toxin protein synthesis inhibition reporter; inhibition, % at 38.7 µM; AID 2315; 290,000 compounds, 9.2% hits; in the data active means inhibition mostly above about 28%, no sharp cut-off; inactive means mostly below about 43%
Numbers stand for hits; 0 = inactive; ? = inconclusive; - = no result given; + = active, no number; [ ] = remark or other dose. Unless noted, the call rests on the fitted dose curve; in most records, active means well fitted inhibition curve with a large enough effect; inconclusive means small, poorly fitted or top-dose-only effect, or another doubt; inactive means no such curve, though single readings can be large or run the other way.

SMILES	Cycloheximide cs	Pf growth 96h	HCMV inh	Pf growth 48h	Shiga inhibitor
CCOc1ccccc1NC(=O)COC(=O)c1cccc(-c2ccc(OC(C)=O)cc2)c1	0	9.28µM	0	9.28µM	0
COC(=O)c1ccc(COC(=O)CNC(=O)c2ccc(-c3ccccc3)cc2)cc1	68.4	0	0	0	45.5
C[C@H](NC(=O)C1CC(=O)N(c2ccc3c(c2)OCCO3)C1)C(=O)NCc1ccco1 (some centres undefined)	0	0	0	0	0
COc1ccc(CC(=O)O/N=C(\N)Cc2cccc3ccccc23)cc1OC	0	0	0	10µM	0
O=c1c2ccccc2nc(/C=C/c2cc(Br)ccc2O)n1CCCO	0	?	-96.3	1.31µM	0
CCCCNC(=O)CC1Nc2ccccc2NC1=O (centres undefined)	0	0	0	0	0
CC(=O)Nc1ccc(NC(=O)c2sc(-c3ccccc3)nc2C)cc1	0	?	0	0	0
O=C(CSCc1c(Cl)cccc1Cl)Nc1nccs1	0	?	0	0	109.1
O=C(CSc1cn(Cc2ccccc2)c2ccccc12)Nc1nccs1	37.1	?	0	-	75.8
N/C(Cc1cccc2ccccc12)=N\OC(=O)c1ccc(Br)o1	0	0	0	?	0
Cc1nnc(NC(=O)CCC2CCCCC2)s1	-	-	0	-	-
COC(=O)c1cccc(COC(=O)c2cccnc2SC)c1	21.1	-	0	0	0
Fc1ccc(NCc2nc3ccccc3n2CCOc2ccccc2Cl)cc1	-	-	0	-	-
COc1ccc2cc(C(=O)NCc3ccco3)c(=O)oc2c1	33	13µM	0	0	60
COc1ccc(CC(=O)NC2CC(=O)N(c3ccc(C)c(C)c3)C2)cc1OC (centres undefined)	-	-	0	-	-
O=C(Nc1cc(Br)ccc1O)c1cc(-c2ccccc2)on1	13.6	?	0	2.08µM	0
O=C(COc1ccc(-c2nnco2)cc1)Nc1c(F)cccc1F	-	0	0	0	-
COc1ccc(OC)c(N2Cc3cc(C)c(C)cc3C2)c1	13.7	-	0	2.94µM	0
O=C(c1ccccc1)c1ccc(OC(=O)N2CCOCC2)cc1	36.4	?	0	0	0
CCOC(=O)/C(C#N)=C/Nc1cc(C(C)(C)C)sc1C(C)=O	0	0	0	?	0
CN(C(=O)c1ccc2c(c1)CCO2)C(C)(C)C	0	0	0	0	0
Cc1cc(Cl)c(S(=O)(=O)Nc2cc(S(=O)(=O)N3CCOCC3)ccc2F)cc1OCC(N)=O	0	?	0	0	0
C[C@H]1CN(CCc2ccccc2)C(=O)[C@@H]1CC(=O)Nc1ccccc1	-	-	-74.6	-	-
N/C(=N\OC(=O)c1cccc2ccccc12)c1ccccn1	56.7	0	0	0	95.2
O=C1C=C(OCCF)CC(c2ccccc2C(F)(F)F)O1 (centres undefined)	-	-	0	-	-
SMILES	Cycloheximide cs	Pf growth 96h	HCMV inh	Pf growth 48h	Shiga inhibitor
CCOc1ccccc1C1CC(=O)Nc2cc3c(cc21)OCCO3 (centres undefined)	0	0	-98.5	-	0
O=C(NCCCCc1ccccc1)C12CN(Cc3ccccc3)CC1C(c1ccc([N+](=O)[O-])cc1)=NO2 (centres undefined)	0	?	0	13µM	0
O=C(NCc1ccccn1)c1ccc(NS(=O)(=O)c2cccc(Cl)c2)cc1	0	?	0	0	0
COc1ccc2cc3[n+](cc2c1O)CCc1cc2c(cc1-3)OCO2	-	-	0	-	-
CCCOc1cccc(C2C(C(=O)c3ccco3)=C(O)C(=O)N2CCN(CC)CC)c1 (centres undefined)	0	0	0	0	0
CCCCOc1ccccc1C1CC(=O)Nc2cc(C)c(C)cc21 (centres undefined)	-	-	0	-	-
C=CCOc1ccc(C2C(C(=O)c3ccco3)=C(O)C(=O)N2CCCN(CC)CC)cc1 (centres undefined)	9.5	0	0	0	0
CNC(=O)c1sc(-c2ccccc2)nc1C	39	-	0	0	132
COc1ccc(/C=N\NC(=O)c2c(C)nc3ccc(Br)cn23)cc1	0	0	-68.8	0	0
COc1cccc(Cn2nc3c4cc(F)ccc4n(Cc4ccc(F)cc4)cc-3c2=O)c1	0	1.7µM	0	0	0
Clc1ncnc2scc(C3COc4ccccc4O3)c12 (centres undefined)	0	2.6µM	0	2.9µM	0
COC(=O)CN(c1ccccn1)S(=O)(=O)c1ccccc1	0	2.33µM	0	0	0
COCCN(CCOC)S(=O)(=O)c1ccc(C(=O)Nc2nnc(C3CC3)o2)cc1	0	-	0	0	0
CC(C)Oc1cccc(C(=O)Nc2ccc(NC(=O)c3ccco3)cc2)c1	0	-	-	0	0
Cc1ccccc1NC(=S)NNC(=O)c1ccoc1C	0	0	0	0	48
CCC1(c2ccc(OC)cc2)NC(=O)N(C)C1=O (centres undefined)	0	-	-	-	0
Cc1ccc(-c2nc3ccccc3o2)cc1NC(=S)NC(=O)c1cccs1	32	0	0	0	98
COc1cccc(C2c3c(-c4ccccc4O)n[nH]c3C(=O)N2CCc2ccc(OC)c(OC)c2)c1 (centres undefined)	-	-	0	-	-
N/C(=N\OC(=O)Cc1ccccc1[N+](=O)[O-])c1ccccn1	48.6	?	0	0	139.2
O=C(NCC1CCCO1)C(c1ccc(N2CCOCC2)cc1)N(C(=O)Cn1nnc2ccccc21)c1ccccc1F (centres undefined)	0	0	0	?	0
O=C(Nc1ccc(Cc2ccncc2)cc1)c1cccs1	33.4	0	0	0	69.1
Cc1ccc(S(=O)(=O)N2CCN(C(=O)CSc3ncn[nH]3)CC2)c(C)c1	-	0	0	0	-
O=C(CCc1ccccc1)NNC(=O)CCc1ccccc1	0	0	0	0	0
CC(C)N(C)CCOC(=O)c1ccc2c(c1)OCCO2	16.0	0	0	0	0
CN(CCCC(=O)Nc1ccccc1)S(=O)(=O)c1ccc(Cl)cc1	0	0	0	0	0
SMILES	Cycloheximide cs	Pf growth 96h	HCMV inh	Pf growth 48h	Shiga inhibitor
OCCSc1nnc(Nc2ccccc2)s1	38.4	?	0	0	87.3
CCn1c(SCc2nc3ccccc3[nH]2)nnc1-c1cccnc1	0	0	0	-	0
Cc1c(O)ccc2c(CN3CCOCC3)cc(=O)oc12	0	0	+	0	0
CCN(CC)P1(=O)OC(c2cc(OC)c(OC)c(OC)c2)=Nc2c1c(C)nn2-c1ccccc1 (centres undefined)	0	-	0	10.4µM	0
CN(C(=O)CSc1nnc(Nc2ccccc2)s1)c1c(N)n(Cc2ccccc2)c(=O)[nH]c1=O	29.3	-	0	0	0
Cc1cccc2sc(NNC(=O)c3ccc4c(c3)OCCO4)nc12	0	0	0	0	0
O=C(Cn1cc(C(F)(F)F)cc(Cl)c1=O)NCc1ccc(Cl)cc1Cl	0	?	0	?	0
CCCN(/C=N/c1sc2c(c1C#N)CCCCC2)CCC	0	0	0	?	0
O=C(NNC(=O)C(c1ccccc1)c1ccccc1)c1ccccn1	0	2.62µM	-97.3	3.7µM	0
N#CC1=C(N)Oc2cc3ccccc3cc2C1c1cccs1 (centres undefined)	0	0	0	0	0
CC(C)=CC(O)C/C(C)=C/COc1ccc2ccc(=O)oc2c1 (centres undefined)	8.6	0	0	0	0
